In all, about 52,000 compounds went through this assay and about 4,300 (8.3%) were called active. Cut-off read from the data, not from the text of the source: active = survival mostly below about 52% (no sharp cut-off); inactive = mostly above about 56%. The full list was thinned out, with actives kept by preference.

This assay has as its system DeltatarO mutant. In words: growth inhibition of S. aureus wild type versus tarO mutant, primary screen, teichoic acid synthesis inhibitors, RN4220, OD600 (AID 463173). As to conditions: OD600, 18 h, hits give low values, screened at 18.75 µg/mL (by protocol).
As to `CCOC(=O)c1ccccc1NC(=O)c1cc2ccc3cccnc3c2[nH]1`, the survival was 117% (inactive).
In the case of `Cc1ccc2cccc(NC(=O)C(C)Oc3ccc(C)c(C)c3)c2n1` (stereo unspecified) it was 56% (inactive); in that of `Cc1ccc(C)c(NC(=O)CN2CCN(C3CCCCC3)C(=O)C2=O)c1`, 94% (inactive); in that of `CCC(C)NC(=O)Cn1ccc2cc(S(=O)(=O)N3CCCCCC3)ccc21` (stereo unspecified), 118% (inactive).
The figure for `COc1ccccc1NC(=O)c1ccccc1C(=O)O` is 82% (inactive); for `CC1=C(c2ccc(C)cc2)S(=O)(=O)NC1=NCCCN1CCN(c2ccc(F)cc2)CC1` it is 69% (inactive); for `O=c1[nH]c2sc3c(c2c(=O)n1-c1ccccc1)CCCC3` it is 70% (inactive).
The figure for `COc1ccc(C2C=C(c3ccc(Cl)cc3)Nc3nc(-c4ccc(Cl)cc4)nn32)cc1` (stereo unspecified) is 38% (active); for `CCc1nnc(NC(=O)c2nc(S(=O)(=O)Cc3cccc(C)c3)ncc2Cl)s1` it is 31% (active); for `COc1ccc(C)cc1NC(=O)C1CCN(S(=O)(=O)c2cccc3nonc23)CC1` it is 108% (inactive).
Take `CCOC(=O)Cn1c(=O)n(CC2CCCO2)c2nc(-c3ccc(C)cc3)nc(C(N)=O)c21` (stereo unspecified): the survival is 67% (inactive).
In the case of `CCc1ccc(NC(=O)c2cnn3c(C(F)F)cc(C)nc23)cc1` it was 96% (inactive); in that of `CC(NC(=O)C1CCN(C(=O)N2CCOc3ccc(Cl)cc32)CC1)c1ccccc1` (stereo unspecified), 50% (inactive); in that of `O=C(NCc1ccccc1)N(Cc1nc2ccccc2c(=O)[nH]1)C1CCCC1`, 52% (active).
The figure for `Cc1cc(C)nc(NC(=O)C(c2ccccc2)c2ccccc2)n1` is 115% (inactive); for `CCOc1ccc(NC(=O)c2c(NC(=O)c3ccncc3)sc3c2CCC(C(C)(C)C)C3)cc1` (stereo unspecified) it is 113% (inactive).
As for `CC(C)CCOc1ccc(C2N=C(N)Nc3nc4ccccc4n32)cc1` (stereo unspecified), the survival is -3% (active).
The figure for `O=C(O)c1ccccc1SC1CC(=O)N(c2ccc(N3CCCCC3)cc2)C1=O` (stereo unspecified) is 90% (inactive).
The figure for `O=C(c1ccccc1Cl)n1nc(-c2cccnc2)nc1NCc1ccc(F)cc1` is 55% (inactive).
In the case of `COc1ccc(CNC(=O)Cn2ncc3c(=O)oc4ccccc4c32)c(OC)c1` it was 89% (inactive); in that of `COc1ccc(Cl)cc1NC(=O)CSc1ccc(-c2sc(C)nc2C)nn1`, 105% (inactive); in that of `COc1ccc(CNC(=O)C2CCCN(S(=O)(=O)c3ccc4c(ccn4C)c3)C2)c(OC)c1` (stereo unspecified), 25% (active).
Take `CCOC(=O)COc1ccc([N+](=O)[O-])cc1-c1ccnc2cc(-c3ccc(Cl)cc3)nn12`: the survival is 89% (inactive).
In the case of `CCc1ccc(NC(=O)CC(c2cc(OC)c(OC)c(OC)c2)N2Cc3ccccc3C2=O)cc1` (stereo unspecified) it was 79% (inactive); in that of `Cc1ccc(CNC(=O)CN2CCN(Cc3ccc(F)cc3)C2=O)cc1`, 95% (inactive); in that of `Cc1ccc(CNC(=O)Cn2c(-c3cccs3)cc3cc(Cl)ccc32)cc1`, 79% (inactive).
The figure for `CCOC(=O)c1cc(S(=O)(=O)N2CCN(c3cccc(OC)c3)CC2)[nH]n1` is 108% (inactive); for `Cc1noc(-c2ccc(NC(C)c3ccccc3)c([N+](=O)[O-])c2)n1` (stereo unspecified) it is 70% (inactive).
In the case of `COc1cc(NC(=O)Cn2cnc3sc(C)c(S(=O)(=O)N4CCC(C)CC4)c3c2=O)cc(OC)c1OC` it was 111% (inactive); in that of `O=C(Nc1cccc(Cl)c1)c1cc(-c2ccc3c(c2)OCO3)on1`, 77% (inactive); in that of `COc1ccc(CNC(=O)CCc2nc(-c3ccc(OC)cc3)no2)cc1`, 96% (inactive).
Consider `COc1ccc(N2CCN(c3oc(/C=C/c4cc(OC)c(OC)c(OC)c4)nc3C#N)CC2)cc1`, for which the survival is 49% (active).
In the case of `CCCCOc1cccc(C(=O)Nc2ccc3oc(-c4cccnc4)nc3c2)c1` it was 46% (active); in that of `CSc1ncc(Cl)c(C(=O)Nc2ccc(S(=O)(=O)N3CCC(C)CC3)cc2)n1`, 62% (inactive); in that of `CCOC(=O)c1ccc(N2C(=O)c3n[nH]c(-c4ccco4)c3C2c2ccc(OCC)cc2)cc1` (stereo unspecified), 91% (inactive).
In the case of `COc1cc(-c2ccno2)ccc1S(=O)(=O)N1CCN(c2cccc(Cl)c2)CC1` it was -1% (active); in that of `CCCCCn1c(NCc2ccc(OC)cc2)nc2ccccc21`, 33% (active); in that of `Cc1onc(-c2ccccc2Cl)c1C(=O)Oc1ccccc1F`, 76% (inactive).
In the case of `COc1cccc(N2CCN(C(=O)C(CCSC)NS(=O)(=O)c3ccc4c(c3)oc(=O)n4C)CC2)c1` (stereo unspecified) it was 106% (inactive).
Take `COc1ccc(CNC(=O)C(CC(C)C)NS(=O)(=O)c2ccc3c(c2)CCN3C(C)=O)cc1` (stereo unspecified): the survival is 92% (inactive).
In the case of `CCc1ccc(CNC(=O)CCCN2C(=O)CCn3nc(-c4cccn4C)cc32)cc1`, the survival is 72% (inactive).
The figure for `CC(=O)Nc1ccc(C2=CSC3=NCCN23)cc1` is 82% (inactive).
Consider `Cc1cc(C)cc(OCC(=O)Nc2cccc(-c3nc4ccccc4[nH]3)c2)c1`, for which the survival is 31% (active).
The figure for `Cc1ccc(CN(C(=O)COc2cccc([N+](=O)[O-])c2)c2ccccn2)cc1` is 39% (active); for `COc1cccc(-n2c(C)nc3c(cnn3-c3ccc(C)c(C)c3)c2=O)c1` it is 50% (active); for `COc1cc(C(=O)Nc2ccc3nn(-c4ccc(F)cc4)nc3c2)cc(OC)c1OC` it is 45% (active).
The figure for `CCOC(=O)c1ccc(Nc2c(-c3ccc(O)c(OC)c3)nc3nc[nH]n23)cc1` is 93% (inactive); for `COc1ccccc1C1Nc2ccccc2-n2c(-c3ccccc3)c3c(=O)n(C)c(=O)n(C)c3c21` (stereo unspecified) it is 53% (inactive).
The figure for `COc1ccc(/C=C/C(=O)Nc2nc3n(n2)C(c2ccccc2)C=C(c2ccc(Cl)cc2)N3)cc1` (stereo unspecified) is 77% (inactive).
On to `CCc1ccc(C(=O)c2cn(CC(=O)Nc3ccc4c(c3)OCCO4)c3ccc(C)cc3c2=O)cc1`, for which the survival is 57% (active).
For `Cc1ccc(NC(=O)CSc2nccn2Cc2ccco2)cc1Cl`, the survival is 87% (inactive).
In the case of `Cc1ccc(C)c(Cn2c(=O)n(CCc3ccccc3)c(=O)c3c(C)c(C)sc32)c1` it was 112% (inactive).
In the case of `O=C1CN(C(=O)c2ccccc2)C(c2ccc(F)cc2)c2cc(Br)ccc2N1` (stereo unspecified) it was 60% (inactive); in that of `CCc1cc2c(cc(C(=O)OC)n2Cc2nc(-c3ccc(C)cc3)oc2C)s1`, 26% (active); in that of `Cc1ccc(NC2=C(c3ccc(C(F)(F)F)cc3)C(=O)c3ccccc32)cc1F`, 28% (active).
The figure for `O=C(Cc1csc2nc(-c3ccccc3)cn12)NCc1ccc(F)cc1` is 90% (inactive); for `CCOc1ccc(-c2nonc2NC(=O)c2oc3c(C)c(C)ccc3c2C)cc1OCC` it is 34% (active); for `COc1ccc(Cn2c(CO)cnc2SCc2ccccc2)cc1` it is 89% (inactive).
Consider `C#CCOc1ccc(C2C3=C(CCCC3=O)N(CCC(=O)O)C3=C2C(=O)CCC3)cc1`, for which the survival was 70% (inactive).
In the case of `CCN(CC)C(=O)c1sc2c(c1C)c(=O)n(-c1ccc(Cl)c(Cl)c1)c(=O)n2CC(=O)Nc1cccc(OC)c1` it was 70% (inactive); in that of `CC(=O)c1cc2c(cc1N/C(=N/S(=O)(=O)c1ccc(C)cc1)c1ccccc1)OCO2`, 74% (inactive).
For the compound `CCCc1ccc(OCC(=O)Nc2sc(C(=O)OCC)c(C)c2C(=O)OCC)cc1`, the survival is 82% (inactive).
The figure for `O=C(NC1CC(=O)N(c2ccccc2)C1)C(c1ccccc1)c1ccccc1` (stereo unspecified) is 89% (inactive); for `Cc1ccccc1CNC(=O)CCC(=O)N1CC2CCCN2c2ccccc21` (stereo unspecified) it is 55% (inactive); for `Cc1oc2ncn(C)c(=O)c2c1C(=O)Nc1ccc(F)cc1` it is 72% (inactive).
`COc1ccc(CCNc2nc(-c3ccc(F)cc3)cc(C(F)(F)F)n2)cc1OC`: the survival was 109% (inactive).
The figure for `CCOc1cc(-c2ccc(OC(=O)c3ccc(Cl)cc3)c(OC)c2)cc(=O)c2c(C)oc(C)c12` is 80% (inactive).
As to `Cc1ccc(-n2ncc(C(=O)NCc3ccccn3)c2C2CCN(C(=O)OC(C)(C)C)CC2)c(C)c1`, the survival was 63% (inactive).
The figure for `CCc1cccc(NC(=O)CN2c3ccccc3S(=O)(=O)c3ccccc32)c1` is 72% (inactive); for `CCCCSc1nnc2[nH]c(=O)cc(C)n12` it is 99% (inactive).
In the case of `COc1ccc(-c2noc(CN(C(=O)c3cc(OC)c(OC)cc3OC)C(C)C)n2)cc1` it was 74% (inactive).
The figure for `Cc1cc(-n2c(C)nc3ccccc3c2=O)ccc1NC(=O)c1cccc([N+](=O)[O-])c1C` is 0% (active).
Take `COc1ccc2oc(=O)c(C(=O)N3CCN(c4cc(Cl)ccc4Cl)CC3)cc2c1`: the survival is 48% (active).
The figure for `O=c1c2oc3ccccc3c2n(Cc2ccc(F)cc2)c(=O)n1Cc1ccco1` is 71% (inactive); for `O=C(CCC1N=C2c3ccccc3N=C(SCC(=O)Nc3ccc(F)cc3)N2C1=O)NCc1cccs1` (stereo unspecified) it is 87% (inactive).
In the case of `CCc1c(C)c2ccc(O)c(CN3CCN(c4ccccc4)CC3)c2oc1=O` it was 56% (active); in that of `CCOc1ccc(NC(=O)N2CC=C(c3c[nH]c4ccccc34)CC2)cc1`, 83% (inactive); in that of `CCOc1ccc2nc(N3CCCC(C(=O)NCCc4ccc(SC)cc4)C3)sc2c1` (stereo unspecified), 91% (inactive).
In the case of `O=C(CSc1oc(-c2ccc(F)cc2)nc1S(=O)(=O)c1ccc(Cl)cc1)c1ccccc1` it was 45% (active); in that of `O=C(c1ccccc1)N(Cc1nc2ccccc2c(=O)[nH]1)C1CCCC1`, 70% (inactive).
As for `COC(=O)c1cnc(N2CCN(c3ccc(OC)cc3)CC2)c2ccccc12`, the survival is 62% (inactive).
For the compound `CCOc1ccccc1-c1cc(C(=O)N/N=C(\C)c2ccco2)[nH]n1`, the survival was 85% (inactive).
In the case of `Cc1ccccc1Nc1c(-c2ccc(Cl)s2)nc2cccc(C)n12` it was 99% (inactive).
On to `COC(=O)c1ccc(NC(=O)CC2C(=O)N(c3cccc(OC)c3)C(=O)N2Cc2ccco2)cc1` (stereo unspecified), for which the survival is 70% (inactive).
In the case of `COc1ccc(Cn2c(CCC(=O)Nc3ccc(OC)c(Cl)c3)nc3cccnc32)cc1` it was 113% (inactive).
The figure for `COc1cccc(C(c2sc3nc(-c4ccco4)nn3c2O)N2CCCC2)c1` (stereo unspecified) is 71% (inactive); for `CCOc1ccccc1NC(=O)CSc1nnc(CC)c(CC)n1` it is 73% (inactive).
In the case of `Cc1cccc(C)c1NC(=O)Cn1nnc(S(=O)(=O)c2ccccc2)c1N` it was 91% (inactive); in that of `Cc1ccc(Nc2c(-c3ccsc3)nc3cccc(C)n23)cc1`, 25% (active); in that of `Cc1ccc(C2c3c(-c4ccccc4O)n[nH]c3C(=O)N2CCCO)cc1` (stereo unspecified), 58% (inactive).
With `Cc1cccc(N2C(=O)C(CC(=O)Nc3ccc(F)cc3)N(C3CCCC3)C2=O)c1` (stereo unspecified), the survival was 130% (inactive).

Values taken from PubChem BioAssay AID463173 (ICCB-Longwood Screening Facility, Harvard Medical School, 2010).
